Assay results from PubChem BioAssay (NCI).
Compounds without any hit were thinned out: in the full panel of roughly 83,000, 20% have a hit.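 Testing used 96-well plates and a 48-hour single-concentration exposure. Example: -40 means 40% of the starting cells died.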 Unmarked numbers belong to inactive results. The source made the active and inactive calls.

Each compound was assayed on M14 melanoma (assay: NCI-60 one-dose screen, 48 h (100 = growth as untreated, 0 = no growth, -100 = all killed)). Settings: 10 µM unless noted.
Experimental: Growth inhibition of the M14 human tumor cell line is measured as a screen for anti-cancer activity. Cells are grown in 96 well plates and exposed to the test compound for 48 hours. Compounds are tested at a single concentration, which is 10^-5 M for most compounds. The reported endpoint is percent growth (GI% or GIPRCNT), where numbers from 0 - 100% represent growth inhibition, and numbers from -100% - 0 represent cell death. For example, a value of 40 represents 60% growth inhibition. A value of 0 means no net growth occurred over the course of the experiment. A value of -40 indicates 40% of cells at the beginning of the experiment died by the end of the experiment. A value of -100 means all cells are dead at the end of the experiment.
NCI-60 Human Tumor Cell Lines Screen was performed using the standard one-dose NCI protocol, which is described in more detail at https://dtp.cancer.gov/discovery_development/nci-60/default.htm.
Compounds with GIPRCNT values below 10 were considered active. Activity score was based on GIPRCNT using the following formula: […]
Score is 0 for GIPRCNT values of 100 or above, 50 for GIPRCNT values of 0, and 100 for GIPRCNT values of -100.
Compound `Cc1ccc(CSCc2ccc(C(=O)NC3CC3)o2)cc1` has a growth of 57.3%.
In the case of `CSC1=NC(=Nc2c(C)cccc2C)C2(CCC(C(C)(C)C)CC2)N1c1ccc(Cl)cc1` (stereo not given), the growth is reported as 49.5%.
`CCCCCCCCCCCCCCCCS(=O)(=O)Nc1cc(C(=O)NN)cc(C(=O)NN)c1` was tested, and the growth was 88%.
Compound `CCOC(=O)c1ccccc1SC(C[N+](=O)[O-])c1ccccc1` (stereo not given) has a growth of 68.9%.
For `c1ccc(C(CC2=NCCCN2)c2ccccc2)cc1`, the growth was 92.5%.
In the case of `COc1ccc2[nH]c(C(=O)OCc3ccc4cccc(O)c4n3)cc2c1`, the growth is reported as -75.6% (active).
In the case of `COc1cc(/C=C/C(=O)c2c(C)nc3ccccc3c2C)ccc1OCCCOc1cc2c(cc1OC)C(=O)N1CCC[C@H]1C=N2`, the growth is reported as -45.2% (active).
`Cc1cc(NC(=O)c2ccc(N)cc2)ccc1N=Nc1ccc2cc(S(=O)(=O)O)cc(S(=O)(=O)O)c2c1` showed a growth of 112%.
With `Oc1ccc(Nc2ncnc3c2sc2ncccc23)cc1` the growth was -19% (active).
`C/C(=N\NC(=S)N1CCCCC1)c1ccccn1` was tested, and the growth was -33.4% (active).
`Oc1ccc(-c2cnc(-c3ccccc3)[nH]2)c(O)c1` was tested, and the growth was 119%.
In the case of `CCCCN(CCCC)CCC(=O)c1ccc(OC)c2ccccc12`, the growth is reported as 104%.
In the case of `O=C1/C(=C\c2cccn2C(=O)c2ccccc2)c2ccccc2N1c1c(Cl)cccc1Cl`, the growth is reported as 76%.
`COc1ccc(-c2oc(=O)ccc2-c2cc(OC)c(OC)c(OC)c2)cc1F` gave a growth of 60.8%.
In the case of `O=S(=O)(NCC[C@@H]1C[C@H]1c1ccc2ccccc2c1)c1ccc(C(F)(F)F)cc1`, the growth is reported as 96.2%.
For `CC(C)NC(=O)OCC#CCOC(=O)NC(C)C`, the growth was 101%.
With `CCCCCCCCCCC(C(O)c1ccccc1)N1CCCCC1` (stereo not given) the growth was -63.8% (active).
Work on `Nc1nc(N)c2c(n1)NC(c1sc(Cl)nc1Cl)CC(c1ccccc1)=N2` (stereo not given) yielded a growth of 26.2%.
With `CNCCCNc1ccnc2cc(Cl)ccc12` the growth was -32.6% (active).
For `CCN(CC)c1ccc(C(=N)c2ccc(N(C)C)cc2)cc1`, the growth was -44.4% (active).
With `C=CCn1c(C)nc2cc(Nc3nc(N4CCOCC4)nc4nc[nH]c34)ccc21` the growth was 97%.
`Cc1ccc2cc3c(NC(=O)c4cccnc4)nn(C)c3nc2c1` was tested, and the growth was 93.3%.
`O=C(Nc1ccccc1)C(CCCCN1C(=O)c2ccccc2C1=O)N1C(=O)c2ccccc2C1=O` (stereo not given) was tested, and the growth was 105%.
For `COc1cc(C2CC(c3cccc(Nc4ccnc5cc(Cl)ccc45)c3)=NN2c2ccccc2)cc(OC)c1OC` (stereo not given), the growth was 34.7%.
For `COc1ccc2[nH]c(C(=O)OCc3ccc4c(Br)cc(Br)c(O)c4n3)cc2c1`, the growth was -64.1% (active).
`COc1ccc2cc(-c3nc(C)c(C(C)=O)c(-c4ccc(C)cc4)n3)ccc2c1` gave a growth of 91.1%.
`COc1ccc(C2C3CCc4ccccc4C3=NN2C(=O)c2cc(OC)c(OC)c(OC)c2)cc1O` (stereo not given) gave a growth of 101%.
In the case of `CCN(CC)Cc1cc(Nc2nc(NC3CCC(N(C)C)CC3)c3ccccc3n2)ccc1OC` (stereo not given), the growth is reported as -10.2% (active).
`COc1cc(-c2csc(NC(=O)Nc3cccc(C(F)(F)F)c3)n2)cc(OC)c1OC` showed a growth of 47.8%.
`COc1cc2c(cc1OC)C(=O)OC2` showed a growth of 119%.
`NNC(=O)Cc1ccccc1` was tested, and the growth was 74.5%.
Compound `COc1ccc(/C=C/C(=O)c2ccc(NC(=O)CSc3nnc(-c4ccc(OC)cc4)n3-c3ccccc3)cc2)cc1` has a growth of 92.7%.
Work on `CC(OC(=O)Nc1cccc(Cl)c1)C(=O)O` (stereo not given) yielded a growth of 95.5%.
With `N=C(N)c1ccc(-c2ccc(-c3cc(Cl)cc(Cl)c3)o2)nc1` the growth was -76.4% (active).
With `CCCCCCCCCCCCCCC(C(=O)OCC)C(=O)OCC` the growth was 108%.
Work on `CC1(C)C2CCC(O)(C(=O)O)C1C2` (stereo not given) yielded a growth of 105%.
For `COc1ccc(-c2cn(-c3cccc(C(=O)/C=C/c4ccc(O)c(OC)c4)c3)c(=O)[nH]2)cc1`, the growth was 51%.
With `COc1cc2c(cc1OC)C(=O)C(Br)CC2` (stereo not given) the growth was 32%.
Work on `COc1cc2nccc(Oc3ccc(NC(=O)C4(C(=O)Nc5c(F)cc(F)cc5F)CC4)cc3)c2cc1Oc1ccc(N)cn1` yielded a growth of 56.9%.
For `NS(=O)(=O)c1ccc(N2N=C(c3cccs3)CC2c2ccccc2O)cc1` (stereo not given), the growth was 0.852% (active).
